# Inconclusive results are not listed. Entries that show only a call come without a potency. Unmarked numbers belong to inactive results. Activity calls are given as the source filed them. Calls come from the whole dose curve; as a rule, active = well fitted inhibition curve with a large enough effect; inconclusive = small, poorly fitted or top-dose-only effect; inactive = no such curve, though single readings can be large or run the other way.
# Biological target: Retinaldehyde dehydrogenase 3 (Homo sapiens) (UniProt P47895)
# Assay: qHTS for Inhibitors of the Aldehyde Dehydrogenase Family (ALDH1A3) Primary screen (AID 2061315)
# Conditions: ALDH inhibition qHTS; series mostly up to 56 µM
Compound,Potency,"activity change, negative = inhibition"
C=C(C)C1CCC2(C(=O)O)CCC3(C(=O)O)C(CCC4C5(C)CCC(O)C(C)(C(=O)O)C5CCC43C)C12 (centres undefined),inactive,
COC(=O)[C@]1(C)CCC[C@@]2(C)C(=O)CC[C@H]3C(=O)C=C(CC[C@@H]21)C3O (some centres undefined),inactive,
CC(=O)OC1CCC2(C)C(CCC3(C)C2CC=C2C4C(C)C(C)CCC4(C)CCC23C)C1(C)C(=O)O (centres undefined),inactive,
COc1ccc(C[C@H]2COC(=O)[C@@H]2Cc2ccc(O[C@@H]3O[C@H](CO)[C@@H](O)[C@H](O)[C@H]3O)c(OC)c2)cc1OC,inactive,
COc1ccc(/C=C/C(=O)O[C@@H]2[C@@H](O)[C@H](C)O[C@@H](OC3C4C=COC(O[C@@H]5O[C@H](CO)[C@@H](O)[C@H](O)[C@H]5O)C4C4(CO)OC34)[C@@H]2O)cc1OC (some centres undefined),inactive,
C=C(C)C1CC(O)C(C)C12CC(O)C1(C)OC1C2O (centres undefined),inactive,
C=C1C(=O)O[C@@H]2[C@H]1CCC(C)=C(CCC(=O)O)[C@@]2(C)O,inactive,
O=C(C[C@@H]1C(C(=O)O)=CO[C@@H](O[C@@H]2O[C@H](CO)[C@@H](O)[C@H](O)[C@H]2O)/C1=C\CO)OCCc1ccc(O)cc1,inactive,
C=C(C)C(C)C1OC23CC4(CO2)C(CCC2C5(C)CCC(OC6OCC(O)C(OC7OC(CO)C(O)C(OC8OCC(O)C(O)C8O)C7O)C6OC6OC(CO)C(O)C6O)C(C)(C)C5CCC24C)C3C(C)(O)C1OC(C)=O (centres undefined),inactive,
CC1=C(CO)CC(C(C)C2CCC3C4CC=C5CC(OC6OC(COC7OC(CO)C(O)C(O)C7O)C(O)C(O)C6O)CC(O)C5(C)C4CCC23C)OC1=O (centres undefined),inactive,
CCC[C@@H](NC(=O)N1C(=O)C(CC)(CC)[C@@H]1Oc1ccc(C(=O)N2CCN(C)CC2)cc1)c1ccc2c(c1)OCO2,inactive,
C=C1CC23CC(=O)C4C(CO)(CO)CCCC4(C)C2CCC1C3 (centres undefined),inactive,
COC(=O)C1=COC(OC2OC(CO)C(O)C(O)C2O)C2C(C)C(OC(C)=O)C(OC(=O)c3ccccc3)C12 (centres undefined),inactive,
Cc1ccc(OC[C@H](O)[C@H](C)NC(C)C)c2c1CCC2,inactive,
Nc1nc2c(s1)CCN(Cc1ccc(Cl)cc1)CC2,inactive,
C[C@H](C(=O)NC1CCCC1)N(C(=O)Cn1nnc(-c2ccc3c(c2)OCO3)n1)C1CCCCC1,inactive,
CNc1nc(Nc2cn(C(C)(C)C#N)nc2C)ncc1C(F)(F)F,inactive,
C=C1CC2OC(=O)C(COC)C2C(OC(=O)/C(C)=C\C)CC2(C)OC1=CC2=O (centres undefined),inactive,
CC(NC(=O)C(O)C(C)C)C(=O)NC1C(=O)N(C)CCc2ccccc21 (centres undefined),inactive,
C[C@@H]1O[C@@H](O[C@H]2[C@H](OC(=O)C34CCC5(C)C(=CCC6C7(C)CC(O)C(O[C@@H]8O[C@H](C(=O)O)[C@@H](O)[C@H](O)[C@H]8O)C(C)(C(=O)O)C7CCC65C)C3CC(C)(C)CC4O)O[C@H](C)[C@@H](O)[C@@H]2O)[C@H](O)[C@@H](O[C@@H]2OC[C@](O)(CO)[C@H]2O[C@@H]2O[C@H](CO)[C@@H](O)[C@H](O)[C@H]2O)[C@H]1O (some centres undefined),,5.31% [at 11.2 µM]
CC(=O)c1ccc(O[C@@H]2O[C@H](CO[C@@H]3OC[C@@H](O)[C@H](O)[C@H]3O)[C@@H](O)[C@H](O)[C@H]2O)cc1,inactive,
CCOC(=O)c1cc(C#N)c(N2CCC(C(=O)NS(=O)(=O)Cc3ccccc3)CC2)nc1C,inactive,
C[C@]1(OC(=O)/C=C/c2ccc(O)cc2)C[C@@H](O)[C@]2(O)C=CO[C@@H](O[C@@H]3O[C@H](CO)[C@@H](O)[C@H](O)[C@H]3O)C12 (some centres undefined),inactive,
CC(=O)OC1C(OC(=O)c2ccccc2)C2C(C)(C)CC(=O)CC2(C)C23CCC(C)(C2)C(O)CC13 (centres undefined),inactive,
CC(C)c1ccc(CO)cc1O[C@@H]1O[C@H](CO)[C@@H](O)[C@H](O)[C@H]1O,inactive,
O=C(O)CCc1cccc(O[C@@H]2O[C@H](CO)[C@@H](O)[C@H](O)[C@H]2O)c1O,inactive,
CO[C@H]1C=C2C(CC[C@H](O[C@@H]3O[C@H](CO)[C@@H](O)[C@@H](O)[C@H]3O)C2(C)C)[C@]2(C)CC[C@]3(C)C([C@H](C)C(O)C(C=C(C)C)O[C@@H]4O[C@H](CO)[C@@H](O)[C@@H](O)[C@H]4O)CC[C@@]3(C)C12 (some centres undefined),inactive,
CCNC1(C(N)=O)CN(c2nc(C)nc3c(-c4ccc(Cl)cc4)c(-c4ccccc4Cl)nn23)C1,inactive,
C=CC1C(O[C@@H]2O[C@H](CO)[C@@H](O)[C@H](O)[C@H]2O)OC=C(C(=O)OC)C1Cc1nccc2c1[nH]c1ccccc12 (some centres undefined),inactive,
